The supplement of paper PMC3334620
Whole data set: some 33,000 sequences, median “E-score (-0.5 to 0.5)” near -0.011, cut for the highest 2% near 0.28. The list comes from a sample in which the highest values are over-represented; it also holds similar and randomly drawn sequences.

Biological target: T1, Gcr1 (UniProt P07261)
T1 sequence: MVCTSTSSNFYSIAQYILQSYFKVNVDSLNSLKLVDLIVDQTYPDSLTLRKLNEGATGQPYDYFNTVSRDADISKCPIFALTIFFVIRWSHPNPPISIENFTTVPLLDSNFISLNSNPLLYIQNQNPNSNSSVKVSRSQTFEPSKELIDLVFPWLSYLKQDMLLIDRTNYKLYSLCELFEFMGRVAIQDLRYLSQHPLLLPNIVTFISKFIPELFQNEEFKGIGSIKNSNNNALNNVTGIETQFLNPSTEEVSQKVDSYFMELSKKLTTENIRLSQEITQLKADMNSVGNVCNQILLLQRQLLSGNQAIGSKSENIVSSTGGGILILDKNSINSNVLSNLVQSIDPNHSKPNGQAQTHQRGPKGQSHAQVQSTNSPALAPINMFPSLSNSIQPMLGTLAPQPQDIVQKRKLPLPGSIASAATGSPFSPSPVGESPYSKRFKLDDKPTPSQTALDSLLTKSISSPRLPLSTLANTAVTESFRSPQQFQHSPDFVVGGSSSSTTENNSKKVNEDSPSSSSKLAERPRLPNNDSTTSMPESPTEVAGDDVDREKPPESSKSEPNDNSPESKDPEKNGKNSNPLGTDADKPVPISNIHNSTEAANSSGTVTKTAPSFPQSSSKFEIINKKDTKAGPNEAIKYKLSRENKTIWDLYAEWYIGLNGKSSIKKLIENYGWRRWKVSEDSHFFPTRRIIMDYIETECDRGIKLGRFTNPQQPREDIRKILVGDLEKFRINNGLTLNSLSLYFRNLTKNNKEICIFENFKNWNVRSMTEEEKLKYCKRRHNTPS
Assay: PBM E-score (8-mer binding enrichment) (E-score (-0.5 to 0.5)); higher = stronger / more preferred TF binding
Conditions: protein concentration: 100 nM; construct: GST-full length
Procedure, shortened: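 Yeast transcription factors, full-length or as DNA-binding domains, were expressed with a GST tag using PURExpress in vitro transcription/translation. At about 100-200 nM they were applied to universal all-10-mer Agilent arrays, double-stranded by primer extension on fresh or once-stripped slides. Fluorescent anti-GST detected bound protein, and masliner normalised the scans. E-scores for ungapped eight-base words, pooled with reverse complements, came from the Universal PBM Analysis Suite.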

| Sequence | PBM E-score |
| --- | --- |
| ACCGTTAA | -0.119 |
| CGCACCCA | 0.236 |
| CTGGAACC | 0.375 |
| CTGGTCGA | -0.3 |
| GGTTGCCA | 0.377 |
| TCCCTACA | 0.00308 |
| CTATGCTA | -0.075 |
| AATTCCAT | 0.191 |
| ATTAAAAC | 0.113 |
| CAGCTTCG | 0.328 |
| ACTTCCAC | 0.261 |
| GATGGGAA | 0.123 |
| GAGATCCC | 0.0362 |
| CCCCTCAC | -0.0282 |
| CCCCAGAC | 0.0344 |
| CAACGCAC | -0.152 |
| ATGCTAGG | -0.0494 |
| CAACAGGA | 0.226 |
| AAATGCTT | -0.208 |
| CGGCGCCG | 0.113 |
| AAATCCCA | 0.107 |
| ATTCCAAC | 0.221 |
| CATTCCAC | 0.0952 |
| GCGCATCC | 0.331 |

| Sequence | PBM E-score |
| --- | --- |
| CAGGAACC | 0.32 |
| AGTGGTGA | 0.0333 |
| AACTAGTT | 0.0246 |
| GAGCTAGC | -0.122 |
| GCAGCCAA | 0.395 |
| CATTGAAG | -0.12 |
| AACCTGCA | -0.0327 |
| CGGATACG | 0.0225 |
| ACTCTCTC | -0.288 |
| ATCCACTA | 0.369 |
| CCTATAGA | 0.286 |
| TATCCCCA | 0.052 |
| CTGGGCAC | 0.239 |
| CTTTCGAA | -0.0912 |
| ACTTCTAA | 0.0859 |
| CCGCTTCG | 0.0926 |
| GGGCCAAC | -0.13 |
| GAATCCCC | 0.0893 |
| CGACGCGC | 0.0401 |
| CGGATTTC | -0.122 |
| TCCAAAAA | 0.253 |
| GCTCGAGA | -0.166 |
| GCGCTTCA | -0.0425 |
| AGTGGACA | -0.0203 |

| Sequence | PBM E-score |
| --- | --- |
| CATGCCTC | -0.101 |
| GTTTACCA | -0.022 |
| CGAGGGTC | -0.166 |
| GAGCATCA | -0.0695 |
| CTGGCATC | 0.304 |
| CACCAAGG | 0.0974 |
| ATATTATG | 0.132 |
| CCACAAAC | 0.19 |
| GAGCCGTA | 0.0183 |
| CGGGCAGC | 0.309 |
| AGGAACCT | 0.38 |
| GCTTCGTA | 0.329 |
| AAGCAGCA | -0.176 |
| AAGAGGAT | 0.0595 |
| AAGTTGCG | 0.211 |
| AGGGGAAT | 0.341 |
| AAAGTTAA | 0.0767 |
| GAGCAATA | 0.0781 |
| GGATCCCA | 0.391 |
| GTTCTCCA | -0.137 |
| AGAACCTA | 0.0206 |
| CGCACCCC | 0.0174 |
| GTAGCTGA | -0.023 |
| GGCTGCAA | 0.128 |

| Sequence | PBM E-score |
| --- | --- |
| CAGGAATG | 0.115 |
| GTATCTAA | 0.16 |
| ACGCCATG | -0.0676 |
| ATTTTAGC | 0.0912 |
| TGGTGGAA | 0.124 |
| GAAGTCAA | 0.297 |
| GATGCTGA | 0.312 |
| ATACAGGC | 0.223 |
| ACTTCCTG | 0.319 |
| ATAGTAGC | 0.286 |
| CAAGAGAA | 0.0254 |
| AAAGCCGC | 0.0398 |
| CACCACTG | 0.167 |
| ATAATGGG | 0.326 |
| AGCACCTA | 0.241 |
| CGGCTACC | 0.0369 |
| GCGAAGAC | -0.133 |
| ATGGACGC | 0.262 |
| CATTCCCA | 0.103 |
| GGGACCTA | 0.0741 |
| GGTGGAAC | 0.0244 |
| ATATGAGG | 0.033 |
